# From ChEMBL document CHEMBL3988442, “University of Dundee, Small-Polar-MMV Screening Library” (2021)
# The whole screen tested about 66,000 compounds, of which about 960 (1.5%) showed an effect of 50% or more. Only a selection was taken, and strong results are over-represented in it overall.
# Test system: Trypanosoma brucei
# Assay: Trypanosoma brucei 72 hour study
# Type: functional, organism-based
# Set-up: scale not given: in the data most compounds retested in dose-response had high values
smiles,measurement,setting,value
COc1c(CNCCNC(=O)c2ccccc2)c(C)nn1C.Cl,Percent Effect,"30.3 µM, […]",-11.06%
CCN(C)S(=O)(=O)NCC(O)c1c(Cl)cccc1Cl (configuration not stated),Percent Effect,"30 µM, 30.03 µM",-61.52%
Cc1ccccc1N1CCN(C(=O)c2ccc[nH]2)C(C)C1 (configuration not stated),Percent Effect,"30 µM, 30.03 µM",53.58%
Cc1ccccc1N1CCN(C(=O)c2cscn2)C(C)C1 (configuration not stated),Percent Effect,"30.3 µM, […]",-44.71%
CSc1ncc(C(=O)N2CCN(c3ccccc3C)CC2C)cn1 (configuration not stated),Percent Effect,"30.3 µM, […]",-20.66%
CNc1cc(C(=O)NCCC2=CSC3=NCCCN23)ccn1,Percent Effect,"30.3 µM, […]",4.45%
Cc1cc(C)n(CC2CCCCN2C(=O)c2ccc3c(c2)COC3)n1 (configuration not stated),Percent Effect,10 µM,-3.538%
same,Percent Effect,"30.3 µM, […]",12.9%
O=C(CN1CCC(c2cc(=O)n3c(n2)CCCCC3)C1)N1CCCCC1.O=C(O)CC(O)(CC(=O)O)C(=O)O (configuration not stated),Percent Effect,"30.3 µM, […]",-90.53%
CC1(C)Cc2c(cnn2-c2ccccc2)C(NC2CCSCC2)C1 (configuration not stated),Percent Effect,"30 µM, 30.03 µM",82.22%
CCC(Nc1nnnn1-c1ccccc1)C(=O)NC1CCSCC1 (configuration not stated),Percent Effect,"30 µM, 30.03 µM",-25.42%
Cc1nn(-c2ccccc2)c(C)c1CNC(=O)NC1CC1,Percent Effect,"30 µM, 30.03 µM",-13.2%
CC(=O)NC1CC(C)(C)Cc2c1cnn2-c1cccc(F)c1 (configuration not stated),Percent Effect,"30 µM, 30.03 µM",-59.29%
CC1(C)Cc2c(cnn2-c2cccc(F)c2)C(NC2CCSCC2)C1 (configuration not stated),Percent Effect,"30 µM, 30.03 µM",99.5%
CS(=O)(=O)NC(=O)c1nnn(-c2cccc(F)c2)c1C1CC1,Percent Effect,"30.3 µM, […]",-19.55%
O=C(O)C(F)(F)F.O=C(O)C(F)(F)F.c1ccc(CN2CC[C@@H]3O[C@@H](COCC4CCOCC4)CC[C@@H]32)nc1,Percent Effect,"30 µM, 30.03 µM",11.6%
Nc1ccnc(N2C[C@@H]3CC[C@H](C2)N(CC2CCC2)C3=O)n1,Percent Effect,"30 µM, 30.03 µM",-6.843%
COc1ncccc1CN1CC[C@]2(C[C@@H](OCc3ccccn3)CO2)C1.O=C(O)C(F)(F)F.O=C(O)C(F)(F)F.O=C(O)C(F)(F)F,Percent Effect,"30 µM, 30.03 µM",2.267%
CCSc1ccc(C(=O)N2CC[C@](O)(CC)[C@H](O)C2)s1,Percent Effect,"30.3 µM, […]",-1.451%
COc1cccc(N2Cc3nc(=O)n(C(C)C)n3C2=O)c1,Percent Effect,"30 µM, 30.03 µM",-40.88%
CCCN(Cc1cccnc1)C1CC(C)(C)NC(C)(C)C1.O=C(O)CC(O)(CC(=O)O)C(=O)O,Percent Effect,"30.3 µM, […]",3.437%
CC(C)CC(=O)N1CC(=O)c2sc(Nc3ccc(C#N)cc3)nc2C1,Percent Effect,"30.3 µM, […]",-13.31%
Cl.c1cc(NCc2ccncc2)nc(C2CCCNC2)c1 (configuration not stated),Percent Effect,"30.3 µM, […]",-1.5%
C1CCC(CNC2CCCN(Cc3noc(C4CC4)n3)C2)C1 (configuration not stated),Percent Effect,"30.3 µM, […]",26.01%
COc1cc(NC(=O)c2ccc(CN3CC[C@H](O)C3)cc2)cc(OC)c1,Percent Effect,"30.3 µM, […]",58.59%
CC(C)CNC(=O)[C@H]1CCS(=O)(=O)[C@@H]2CN(Cc3ccc(F)cc3)C[C@H]12.O=C(O)C(F)(F)F,Percent Effect,"30.3 µM, […]",-43.77%
Cc1nc(CN2C(=O)C[C@@H]3[C@@H]2CCN3S(C)(=O)=O)cs1,Percent Effect,"30 µM, 30.03 µM",-13.69%
COCCN1CCC(CNC(=O)Nc2ccc(-c3ccccc3)cc2)C1 (configuration not stated),Percent Effect,"30.3 µM, […]",100.6%
Cc1cc(N2CCN(C(=O)[C@@H]3C[C@@H]4C=C[C@H]3C4)CC2)nc2ccccc12,Percent Effect,"30.3 µM, […]",18.47%
FC(F)(F)c1cccc(OC2CCN(Cc3ncc[nH]3)CC2)c1,Percent Effect,"30 µM, 30.03 µM",-13.87%
OC1(CN2CCC(Oc3cccc(C(F)(F)F)c3)CC2)CCNC1 (configuration not stated),Percent Effect,"30 µM, 30.03 µM",92%
CN(C)c1ccc(CNC2=NCCCN2)cc1.I,Percent Effect,"30.3 µM, […]",99.22%
O=C(Nc1ccccc1)N1C(CN2CCOCC2)[C@]2(O)CC[C@H]1CC2 (some centres not stated),Percent Effect,"30.3 µM, […]",6.609%
CCCC(=O)N(CCCN1CCOCC1)c1nc2c(Cl)cccc2s1.Cl,Percent Effect,"30.3 µM, […]",55.71%
CCn1cnnc1CN(C)Cc1nc(-c2cc(OC)ccc2F)oc1C,Percent Effect,"30 µM, 30.03 µM",-24.61%
COc1cccc(-c2cnc(C3CCNCC3)cn2)c1,Percent Effect,"30.3 µM, […]",-29.22%
COCCOc1ccc(C(=O)N2CCCC(n3cncn3)C2)cn1 (configuration not stated),Percent Effect,"30.3 µM, […]",-14.96%
COCC1CN(c2ccc(C)nn2)Cc2cnn(CC3CCOCC3)c21.O=C(O)C(F)(F)F.O=C(O)C(F)(F)F (configuration not stated),Percent Effect,"30.3 µM, […]",-39.18%
O=C(c1ccncc1)N1CCC(Oc2cccc(C(F)(F)F)c2)CC1,Percent Effect,"30.3 µM, […]",37.18%
O=C(c1cccnc1)N1CCC(Oc2cccc(C(F)(F)F)c2)CC1,Percent Effect,"30.3 µM, […]",6.021%
FC1(F)CCN(Cc2cccnc2)CC12CCN(c1ccccc1)C2.O=C(O)C(F)(F)F.O=C(O)C(F)(F)F.O=C(O)C(F)(F)F (configuration not stated),Percent Effect,"30.3 µM, […]",100.3%
C=Cc1ccc(CN2CCCC3(CNC(=O)c4ccccc4O3)C2)cc1 (configuration not stated),Percent Effect,"30.3 µM, […]",79.56%
CN(C)c1ncc2c(O)nc(C3CCNCC3)cc2n1.Cl,Percent Effect,"30.3 µM, […]",-29.5%
COc1cc(C(=O)NC(C)c2cccs2)cc2c1OCCO2 (configuration not stated),Percent Effect,"30.3 µM, […]",6.204%
O=C(O)C(F)(F)F.O=C(O)C(F)(F)F.c1coc(CN2C[C@@H]3CN(Cc4ccoc4)CCO[C@@H]3C2)c1,Percent Effect,"30.3 µM, […]",-14.62%
Nc1ncc2c(n1)CN(C1CCCC1)C2=O,Percent Effect,"30 µM, 30.03 µM",49.38%
COc1ccccc1CC1CCCN(CCC(N)=O)C1 (configuration not stated),Percent Effect,"30.3 µM, […]",100.1%
